Our source for the composite z-score, z-score and composite Z-score values is PubChem BioAssay.

For test [1], the system named is Human papillomavirus type 1a protein E7 (residues 44-93). The test can be described thus: HPV1a E7 fragment binders on microarrays, primary screen, biochemical, small-molecule microarray, residues 44-93, 635 nm fluorescence (AID 1108).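 Further: E7 fragment applied at 1 µg/mL in TBST for 1 h at 4 C; score combines spot fluorescence with its signal to noise ratio.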 Conditions: small-molecule microarray binding, fluorescence 635 nm; higher = more signal.
Test [2] in a line: modulators of HCV replicon luciferase signal, primary screen, HCV replication inhibitor project, Huh7 cells, luciferase reporter (AID 1109).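 Further: huh7 hepatoma cells harbouring a luciferase neomycin HCV replicon reporter; luciferase luminescence as measure of HCV replicon replication; test concentration not given here.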 Conditions: 48 h, higher = more signal. (A replicon is a self-replicating genome or part of one, used to study replication in cells.)
Test [3] has as its target Left-right determination factor 2 (Homo sapiens) (UniProt O00292). Kind of test: LEFTY2 binders on small-molecule microarrays, primary screen, biochemical, small-molecule microarray, 635 nm fluorescence scan (AID 1110). The settings on record: LEFTY2 binding, higher = more signal.
For test [4], the target named is Calmodulin-1 (Homo sapiens) (UniProt P0DP23). Kind of test: CALM1 binders on microarrays, EGTA buffer, profiling panel, biochemical, small-molecule microarray, Cy5-labelled CALM1 (AID 1111).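 Further: labelled calmodulin applied in Tris saline Tween buffer holding calcium plus EGTA and DTT.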 Conditions: Cy5-CALM1 binding fluorescence, higher = more signal.
The target is the same in test [5]. Kind of test: calcium-bound CALM1 binders on microarrays, profiling panel, artefact control for SMM control-protein annotation, biochemical, small-molecule microarray, Cy5-labelled CALM1, plus calcium (AID 1112).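 Further: score merges spot fluorescence with signal to noise from triplicate slides.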 Conditions: Cy5-CALM1 binding fluorescence, higher = more signal.
Test [6] is described as follows: small-molecule microarray binders of probe aWnt5a, primary screen, biochemical, biotinylated probe, 635/667 nm fluorescence (AID 1113).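 Further: score merges 667 nm fluorescence intensity with signal-to-noise per printed feature.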 Conditions: higher = more signal.
Test [7] is described as follows: small-molecule microarray binders of probe aShh, primary screen, biochemical, biotinylated probe, 635/667 nm fluorescence (AID 1114).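 Further: probe is biotin-labelled aShh protein from a stem cell growth factor screen; measures binding of labelled protein to compounds printed on the slide; score merges feature fluorescence at 667 nm with signal-to-noise.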 The settings on record: higher = more signal.
Test [8] is described as follows: small-molecule microarray binders of probe aNog, primary screen, biochemical, biotinylated probe, 635/667 nm fluorescence (AID 1115).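 Further: probe is biotinylated aNog protein used at 0.15 µg/mL for 1 h at 4 C; z-score combines 667 nm fluorescence of each spot with its signal to noise.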 The settings on record: higher = more signal.
Test [9] concerns the target Torsin-1A-interacting protein 1 (Homo sapiens) (UniProt Q5JTV8). The test can be described thus: LAP1 binders from COS7 cell lysate, primary screen, small-molecule microarray, 635/667 nm fluorescence (AID 1116). Conditions: COS7-hLAP1 lysate binding, 635 nm fluorescence, higher = more signal.
Test [10] concerns the target Alpha-bungarotoxin (Bungarus multicinctus) (UniProt P60615). The test can be described thus: alpha-bungarotoxin binders on microarray, profiling panel, artefact control for SMM control protein annotation, biochemical, small-molecule microarray, Alexa647 label, 635/667 nm fluorescence (AID 1117). Conditions: alpha-BTX-A647 binding fluorescence, higher = more signal.
Another test concerns the target Albumin (Bos taurus) (UniProt P02769). Kind of test: bovine serum albumin binders on microarray, profiling panel, artefact control for SMM control protein annotation, biochemical, small-molecule microarray, Alexa647 label, 635/667 nm fluorescence (AID 1118).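 Further: score merges 667 nm emission intensity and signal-to-noise per printed compound spot.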 Conditions: BSA-A647 binding, fluorescence 635 nm, higher = more signal.
Test [11] in a line: small-molecule microarray binders of probe aXIP, primary screen, biochemical, NeuroSMM set, 635/667 nm fluorescence (AID 1119).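 Further: probe is the protein aXip251-270 applied at 1 µg/mL to compound-printed slides; binding of probe to printed compounds measured as 667 nm fluorescence plus signal to noise.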 Conditions: higher = more signal, called active from +8 up or from −8 down.
Test [12] in a line: small-molecule binders of probe aNOTCH3, primary screen, biochemical, small-molecule microarray, 635/667 nm fluorescence (AID 1120).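 Further: probe is a biotin-tagged antibody raised against NOTCH3 rather than NOTCH3 protein; score merges spot fluorescence near 667 nm with spot signal to noise.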 The settings on record: higher = more signal.
A short description of test [13]: small-molecule binders of probe aNOTCH2, primary screen, biochemical, small-molecule microarray, 635/667 nm fluorescence (AID 1121).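 Further: score merges feature fluorescence read at 667 nm with its signal to noise.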 The settings on record: higher = more signal.
For test [14], the target named is Carbonic anhydrase 2 (Homo sapiens) (UniProt P00918). The test can be described thus: CAII small-molecule binders, profiling panel, biochemical, small-molecule microarray, Alexa647-labelled CAII (AID 1122). The settings on record: CAII-A647 binding fluorescence, higher = more signal.
The nature of test [15]: COS7 lysate on small-molecule microarray, probe aHis, 635 nm (AID 1123).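 Further: z-score combines 667nm fluorescence intensity with signal-to-noise per printed compound spot.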 Conditions: COS7 cell lysate, fluorescence, higher = more signal.
Test [16] can be described thus: compound binding in COS7 lysate, probe aLAP1, primary screen, cell lysate, small-molecule microarray (AID 1124).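 Further: lysate comes from COS7 cells expressing LAP1 and is applied at 0.3 µg/mL; score merges spot fluorescence near 667 nm with signal-to-noise over triplicate slides.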 The settings on record: probe aLAP1, fluorescence, higher = more signal.
The subject of the next test is Sam68 (KHDRBS1). Kind of test: Sam68 small-molecule binders, primary screen, biochemical, small-molecule microarray, 635 nm fluorescence (AID 1125).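 Further: score merges 667 nm channel intensity with signal to noise over triplicate slides.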 The settings on record: small-molecule microarray binding, higher = more signal.
Test [17] concerns Chordin-like protein 2 (CHRDL2). The test can be described thus: CHRDL2 small-molecule binders, primary screen, biochemical, small-molecule microarray, 635 nm fluorescence (AID 1126).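 Further: printed compound slides probed with Chrdl2 protein at 4 µg/mL for 1 h at 4 C; score merges 667 nm emission intensity with signal to noise over three replicate slides.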 The settings on record: small-molecule microarray binding, fluorescence 635 nm; higher = more signal.
For test [18], the target named is Concanavalin-A (Canavalia ensiformis) (UniProt P02866). Kind of test: ConA small-molecule binders, primary screen, artefact control for SMM control protein annotation, biochemical, small-molecule microarray, Alexa647 label, 635 nm (AID 1127).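 Further: z combines 667 nm emission intensity with signal-to-noise across three replicate slides.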 The settings on record: ConA-A647 binding fluorescence, higher = more signal.

The source made the active and inactive calls.

Sequence of Albumin (Bos taurus) (P02769 whole entry, looked up): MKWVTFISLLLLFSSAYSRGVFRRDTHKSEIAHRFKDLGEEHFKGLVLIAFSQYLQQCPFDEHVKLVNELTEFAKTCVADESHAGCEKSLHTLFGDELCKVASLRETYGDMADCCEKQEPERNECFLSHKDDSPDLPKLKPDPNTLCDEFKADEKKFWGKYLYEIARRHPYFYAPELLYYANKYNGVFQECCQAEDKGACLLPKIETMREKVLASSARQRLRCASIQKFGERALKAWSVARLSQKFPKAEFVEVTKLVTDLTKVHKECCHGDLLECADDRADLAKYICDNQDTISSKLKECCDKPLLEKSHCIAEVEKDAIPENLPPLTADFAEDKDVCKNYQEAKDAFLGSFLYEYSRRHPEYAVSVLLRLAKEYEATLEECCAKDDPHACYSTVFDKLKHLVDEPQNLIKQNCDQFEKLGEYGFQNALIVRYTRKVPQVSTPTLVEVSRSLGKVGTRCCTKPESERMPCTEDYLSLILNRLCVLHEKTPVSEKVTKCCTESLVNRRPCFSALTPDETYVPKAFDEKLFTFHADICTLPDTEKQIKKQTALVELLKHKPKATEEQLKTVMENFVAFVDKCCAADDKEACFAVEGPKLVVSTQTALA
Sequence of Alpha-bungarotoxin (Bungarus multicinctus) (P60615 whole entry, looked up): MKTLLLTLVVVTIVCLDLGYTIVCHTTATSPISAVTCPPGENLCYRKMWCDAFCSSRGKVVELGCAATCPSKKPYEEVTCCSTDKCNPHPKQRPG
Sequence of Concanavalin-A (Canavalia ensiformis) (P02866 whole entry, looked up): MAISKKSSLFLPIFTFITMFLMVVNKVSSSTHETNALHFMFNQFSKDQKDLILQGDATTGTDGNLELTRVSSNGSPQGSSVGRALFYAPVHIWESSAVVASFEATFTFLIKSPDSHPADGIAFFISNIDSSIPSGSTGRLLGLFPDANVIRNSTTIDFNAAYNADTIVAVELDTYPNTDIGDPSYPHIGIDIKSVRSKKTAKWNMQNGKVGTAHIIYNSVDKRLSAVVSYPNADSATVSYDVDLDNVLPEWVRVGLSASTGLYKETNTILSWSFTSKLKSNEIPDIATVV
Sequence of Torsin-1A-interacting protein 1 (Homo sapiens) (Q5JTV8 whole entry, looked up): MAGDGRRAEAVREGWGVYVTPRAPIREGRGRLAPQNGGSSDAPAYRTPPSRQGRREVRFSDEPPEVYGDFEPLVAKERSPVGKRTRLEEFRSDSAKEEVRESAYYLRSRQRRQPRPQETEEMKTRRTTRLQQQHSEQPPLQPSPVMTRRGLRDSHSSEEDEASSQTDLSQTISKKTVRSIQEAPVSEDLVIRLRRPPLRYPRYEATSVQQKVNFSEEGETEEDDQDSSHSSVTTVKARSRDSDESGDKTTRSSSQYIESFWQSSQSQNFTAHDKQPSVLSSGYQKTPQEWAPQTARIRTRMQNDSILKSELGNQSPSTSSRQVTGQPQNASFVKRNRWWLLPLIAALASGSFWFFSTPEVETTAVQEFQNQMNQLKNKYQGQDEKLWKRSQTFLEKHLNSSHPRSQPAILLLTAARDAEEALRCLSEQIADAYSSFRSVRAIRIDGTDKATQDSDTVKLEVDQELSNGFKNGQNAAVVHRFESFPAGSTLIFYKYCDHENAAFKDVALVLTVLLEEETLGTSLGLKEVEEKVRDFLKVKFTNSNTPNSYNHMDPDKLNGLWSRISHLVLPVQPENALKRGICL
Sequence of Left-right determination factor 2 (Homo sapiens) (O00292 whole entry, looked up): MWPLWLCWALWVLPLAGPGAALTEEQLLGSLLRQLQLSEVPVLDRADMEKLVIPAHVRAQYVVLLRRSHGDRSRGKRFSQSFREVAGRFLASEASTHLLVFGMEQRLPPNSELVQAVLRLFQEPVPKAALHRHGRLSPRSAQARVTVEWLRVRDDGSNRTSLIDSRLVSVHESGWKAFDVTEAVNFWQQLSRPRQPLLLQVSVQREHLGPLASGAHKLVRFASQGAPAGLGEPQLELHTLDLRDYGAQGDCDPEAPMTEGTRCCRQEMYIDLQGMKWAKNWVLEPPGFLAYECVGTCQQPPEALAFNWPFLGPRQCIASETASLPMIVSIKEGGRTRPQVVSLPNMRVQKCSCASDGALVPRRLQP

On to `C=CC[C@@]1(C(=O)OC)N=C(c2ccc(OCCCO)cc2)O[C@@H]1c1ccccc1CN=[N+]=[N-]`, for which the composite z-score in [1] is 1.14; in test [3], -0.0045; in test [4] it was -0.517; in test [5], -0.896; in [6], -0.144; in test [7], -0.0553. For the same compound, the composite z-score in test [8] is -0.24; in test [9], 0.798; in test [10], 0.389; with Albumin (Bos taurus), -0.13; in [12] it was 0.0419; in [13], -0.102. Besides, the composite z-score in test [14] was 0.586; in test [15], 1.48; in [16], -0.11; in the test on Sam68 (KHDRBS1), 0.38; in [17], 0.373; in test [18], 0.518. This compound also came in with a z-score in [2] of -2.02. Further, the composite Z-score in test [11] is -0.169 (inactive).

As to `COc1ccc(C(O)C2C=CC3C(=O)N(c4ccccc4)C(=O)C3N2Nc2ccccc2)c2ccccc12` (stereo not given), the composite z-score in test [1] was -0.34; in test [3], -0.608; in test [4], 1.25; in test [5], 0.851; in [6] it was -0.0792; in [7] it was -0.218. In addition, the composite z-score in test [8] was 0.941; in [9], 0.814; in [10], 0.93; with Albumin (Bos taurus) it was 0.705; in test [12], 0.19; in test [13], -0.0528. Moreover, the composite z-score in [14] was 0.522; in [15], 1.97; in test [16] it was 0.0206; in the test with Sam68 (KHDRBS1), -0.309; in test [17], -0.841; in test [18], 0.69. Besides, in test [2], the z-score is -1.91. For the same compound, the composite Z-score in test [11] was 0.0542 (inactive).

Consider `[N-]=[N+]=NCc1ccccc1[C@H]1OC(c2ccc(OCCCO)cc2)=N[C@@]1(Cc1ccccc1)C(=O)O`, for which the composite z-score in test [1] was 1.38; in test [3] it was 0.115; in [4] it was 1.46; in test [5], 0.484; in test [6] it was 0.0079; in [7] it was 0.199. The composite z-score in test [8] was -0.204; in [9], 0.875; in test [10], 0.96; with Albumin (Bos taurus), 0.179; in test [12], 0.102; in [13], -0.106. Besides, the composite z-score in test [14] was 0.63; in test [15] it was 1.05; in test [16], -0.289; in the test with Sam68 (KHDRBS1) it was 1.13; in test [17] it was -0.469; in test [18], 1.11. In test [2], this compound returned a z-score of -2.64. In addition, the composite Z-score in [11] was -0.365 (inactive).

With `COCC1=C([C@H](O)CCc2ccccc2)[C@H](CO)[C@@H]2C(=O)N(Cc3ccccc3)C(=O)[C@@H]2C1`, the composite z-score in [1] was -0.0325; in test [3], 0.435; in [4] it was -0.519; in [5], -0.465; in test [6] it was -0.0194; in test [7] it was -0.214. Moreover, the composite z-score is -0.139 in [8]; 0.167 in [9]; 0.206 in test [10]; -0.103 in the test with Albumin (Bos taurus); -0.0456 in [12]; -0.129 in [13]. Besides, the composite z-score in [14] was -0.0186; in test [15] it was 0.0949; in [16], -0.102; with Sam68 (KHDRBS1), -0.0322; in test [17], 0.422; in test [18] it was 0.0998. This compound returned a z-score in test [2] of -0.711. Also, the composite Z-score in test [11] is 0.0653 (inactive).

As for `CN(C)CCCC[C@@H]1NC(=O)[C@@H]2C[C@H](C(=O)NCCCCCN)[C@H](c3ccc(O)cc3)N2C1=O`, the composite z-score in test [1] is 0.0063; in test [3] it was -0.93; in test [4], 1.99; in test [5] it was 1.42; in test [6], -0.208; in test [7], -0.026. For the same compound, the composite z-score in test [8] is 0.262; in test [9], 0.777; in test [10], 1.19; with Albumin (Bos taurus), 0.932; in test [12], 0.0229; in test [13], -0.0478. Further, the composite z-score in test [14] was 0.462; in test [15], 0.984; in [16] it was 0.443; in the test with Sam68 (KHDRBS1), 1; in [17] it was -1.76; in test [18], 1.1. Moreover, the z-score in [2] was determined as 0.285. Moreover, in test [11], the composite Z-score is 0.351 (inactive).

As for `COCCOC(=O)N1C(=O)[C@@]2(c3cc(C#CCCO)ccc31)[C@H](C(=O)NC[C@H](O)c1ccccc1)[C@H]1C(=O)O[C@H](c3ccccc3)[C@H](c3ccccc3)N1[C@@H]2c1ccc(OCCO)cc1`, the composite z-score in test [1] was 1.08; in test [3] it was 0.532; in [4], 1.09; in test [5], -0.191; in [6], -0.197; in [7], -0.23. Also, the composite z-score was -0.456 in test [8]; 0.274 in test [9]; 0.895 in [10]; 0.536 with Albumin (Bos taurus); 0.264 in [12]; -0.155 in test [13]. In addition, the composite z-score in [14] was 0.581; in test [15], 1.72; in test [16], 0.684; in the test with Sam68 (KHDRBS1) it was 1.3; in test [17], 0.534; in test [18], 1.13. The compound further had a z-score in test [2] of -0.646. For the same compound, the composite Z-score in test [11] is 0.192 (inactive).

For `O=C1C2C=CC(C(O)c3cccc4ccccc34)N(n3cnnc3)C2C(=O)N1Cc1ccccc1` (stereo not given), the composite z-score was 0.0125 in test [1]; 0.102 in test [3]; 0.197 in test [4]; -0.151 in [5]; 1.06 in test [6]; -0.309 in [7]. Moreover, the composite z-score is 2.2 in test [8]; 0.67 in test [9]; 0.274 in test [10]; -0.0146 with Albumin (Bos taurus); 1.28 in test [12]; 0.747 in [13]. In addition, the composite z-score is 0.754 in test [14]; 0.434 in test [15]; 0.544 in test [16]; -0.131 with Sam68 (KHDRBS1); 0.166 in test [17]; 0.0912 in test [18]. In [2], this compound had a z-score of -1.16. The composite Z-score in test [11] is -0.415 (inactive).

`CCCC[C@@H]1C[C@H]1[C@@H](NC(=O)c1ccco1)c1ccccc1`: the composite z-score is -1.35 in test [1]; -2.75 in test [3]; -0.352 in [4]; 0.479 in test [5]; -0.258 in [6]; 0.108 in [7]. Also, the composite z-score in test [8] is -0.218; in test [9] it was -1.63; in test [10], -0.703; in the test with Albumin (Bos taurus), 0.277; in [12], -0.25; in [13], -0.193. For the same compound, the composite z-score was -0.504 in test [14]; -0.185 in test [15]; -0.697 in test [16]; -0.555 with Sam68 (KHDRBS1); -1.41 in test [17]; -0.945 in test [18]. Also, the z-score in test [2] is -2.26. Further, the composite Z-score in test [11] is -0.264 (inactive).
